# DRD3 antagonist – qHTS of D3 Dopamine Receptor Antagonist: qHTS; hit rate 2.5% among 360,000; D3R cells, DiscoveRx beta-arrestin luminescence, antagonist mode; stronger effect = lower value; max response, negative = inhibition, %; in the data active means max response below about -50%; inconclusive means no clear call, values can overlap the other calls; further: on the % scale 0 is the no-effect control and ±100 the full control effect
#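 Cells plated overnight at 1500 cells/well, then exposed to library compounds with dopamine controls for 90 minutes at 37 degrees C. DiscoveRx reagent added for 30–60 minutes at room temperature; luminescence read, quantitative HTS format.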
# DRD3 agonist – qHTS of D3 Dopamine Receptor Agonist: qHTS. max activation, %. hit rate 0.58% among 410,000. D3R DiscoveRx beta-arrestin cells, luminescence, 90 min. AID 652048, 2013; in the data active means max activation above about 30%; further: 0% is about no effect
#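 Agonist-mode cell screen: cells plated at 1500/well and incubated overnight at 37 °C, then exposed to library compounds for 90 min at 37 °C. Detection reagent was added for 30–60 min at room temperature, and luminescence was read.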
# RGS4 inhibitor – Inhibitors of Regulator of G Protein Signaling (RGS) 4: qHTS. Transcreener GDP fluorescence polarization, RGS4-accelerated GTP hydrolysis. hit rate 0.039% among 390,000. Regulator of G-protein signaling 4 (Homo sapiens), P49798. Potency, µM (series often up to 114 µM), inactives show top-dose activity change, negative = inhibition, actives largely listed as inhibitors; active means well fitted inhibition curve with a large enough effect; inconclusive means small, poorly fitted or top-dose-only effect; inactive means no such curve, though single readings can be large or run the other way; further: potency means the concentration at half of the fitted maximal effect; on the % scale 0 is the no-effect control and ±100 the full control effect; nearly all actives have a fitted effect of over 75% in size
# Target sequence (P49798 whole entry, looked up): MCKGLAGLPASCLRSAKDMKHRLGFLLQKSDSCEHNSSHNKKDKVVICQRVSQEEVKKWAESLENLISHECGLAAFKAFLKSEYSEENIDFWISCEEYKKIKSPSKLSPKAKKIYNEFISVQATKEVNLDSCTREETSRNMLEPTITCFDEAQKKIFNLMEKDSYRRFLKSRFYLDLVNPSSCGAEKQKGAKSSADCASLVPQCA
#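 MLSMR compounds (23 nl, pin-transferred) preincubated 10 min at room temperature with a 500nM (2x) first reagent, then RGS4 at 900nM (2x) plus Transcreener GDP mix added; fluorescence polarization (620/688 nm) read before and after 90 min at 30 °C.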
# Akt phos inh – HTS Assay for Inhibitors of Akt Phophorylation: Primary Screen; activity change, % for hits at 50 µM; Neuro2A IGF-stimulated pAkt S473 HTRF, 20 min; stronger effect = lower value; hit rate 0.32% among 360,000; in the data active means activity change below about -80%; inconclusive means mostly about -51% to -80%; further: on the % scale 0 is the no-effect control and ±100 the full control effect
#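 Single-point screen (50 µM final compound) in Neuro2A cells stimulated 20 min with 6 nM IGF at 37 deg C. After lysis, Ser473-phosphorylated Akt read by HTRF (ex 330 nm, em 615/665 nm) as the 665/615 ratio.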
# LDHA inh – qHTS assay for inhibitors of human lactate dehydrogenase; L-lactate dehydrogenase A chain (Homo sapiens), P00338; purified LDHA, NADH/diaphorase-resazurin fluorescence; stronger effect = lower value; activity change, % (values are at about 110 or 230 µM); hit rate 0.15% among 480,000; in the data active means activity change below about -30%; inconclusive means mostly about -25% to -30%;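 further: plate controls were DMSO wells for no effect and wells without enzyme for full effect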
#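 Remaining NADH was detected by diaphorase (0.133 mg/mL) converting 37 µM resazurin to fluorescent resorufin, read at 0 and 20 minutes. The preceding 5-minute room-temperature reaction used 2 nM LDHA, 0.2 mM sodium pyruvate and 0.06 mM NADH at pH 7.4.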
# PI4K2A inh – qHTS for small molecular inhibitors of PI4K2A. Phosphatidylinositol 4-kinase type 2-alpha (Homo sapiens), Q9BTU6. purified PI4K2A, ADP-Glo luminescence, 1 h; stronger effect = lower value. activity change, negative = inhibition, % at 76.9 µM. hit rate 0.13% among 420,000. AID 1346378, 2018; in the data active means activity change below about -50%; inconclusive means mostly about -30% to -49%;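 further: -100% = wells without enzyme as full effect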
#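 Compounds are screened against recombinant PI4K2A using PI as substrate and ATP, the latter dispensed at 300 microM. Reactions run one hour at ambient temperature before ADP-Glo detection; full inhibition defined by wells lacking enzyme.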
# An asterisk follows results filed as active; i = inactive; ? = inconclusive; . = not tested or not shown. The list is not random: actives were taken first. Their share in the collection is about 2.8%.
SMILES,DRD3 antagonist,DRD3 agonist,RGS4 inhibitor,Akt phos inh,LDHA inh,PI4K2A inh
CCCNC(=O)C1(C)CCCN(Cc2csc3ccccc23)C1 (configuration not stated),-52.9*,-10.1,.,i,-5.2,1.4
Cc1cc(C)n(-c2ccc(C(=O)OCC(=O)NC(=O)NC3CCCC3)cc2)n1,.,.,.,.,-2.8,.
COc1ccc(NC(=S)N(CCCN2CCCC2)Cc2cccs2)cc1,-64.2*,-26.8,7.6%,i,-1.4,6.1
CSc1ccccc1C(=O)C1CCCN(C(=O)CCN2CCCO2)C1 (configuration not stated),0.5,7.7,-11.4%,i,0.0,3.2
O=C(NCC1COCCO1)c1ccc(OC2CCN(CCc3ccccc3)CC2)cc1 (configuration not stated),-5.5,-28.2,7.1%,i,-6.3,8.4
COC(=O)[C@@H]1OC(=O)[C@H]2O[C@@]23[C@@]1(C)CC[C@@H]1[C@@]2(C)C=CC(=O)OC(C)(C)[C@@H]2CC(=O)[C@]13C,0.0,45.7*,5.1%,i,-1.1,-3.4
O=[N+]([O-])c1cc2oc3c(c2c(C=NCc2ccccc2)c1O)CCCC3,-85.3*,13.4,-49.0%,i,17.1,-5.0
O=C(NC1CCCC1)c1cc(-c2ccccc2O)on1,-7.7,-2.4,-7.1%,i,-11.0,-1.4
COc1cc(C)c(S(=O)(=O)N2CCOCC2)cc1C(C)C,-88.3*,3.1,2.8%,i,2.1,0.7
Brc1ccc(C=Nc2cccc3ccccc23)cc1,.,.,.,.,-18.0,.
Oc1ccc(-c2nc3ncccn3c2Nc2ccc3c(c2)OCO3)cc1,-55.3*,-1.1,-36.7%,i,6.1,-7.1
COc1ccc(CCNC(=O)c2cc(-c3ccc(C)cc3)nc3n[nH]c(-c4ccccc4)c23)cc1OC,.,73.7*,-13.3%,.,0.4,1.0
O=C(Cc1cccc2ccccc12)N/N=C/c1ccc2cccc(O)c2n1,-56.5*,-26.4,-12.6%,i,9.9,-3.1
O=C(c1ccc(Cl)cc1)c1ccc(CN2C(=O)c3ccccc3C2=O)o1,-64.4*,-4.8,2.2%,i,-6.3,-12.0
CC1(C)CC(N2CCN(Cc3ccccc3)CC2)=CC(=[N+]2CCCCC2)C1,-16.4,-23.2,-8.9%,i,-43.1*,-1.5
Cc1ccc(CN2CCN(/N=C/c3ccc(O)c(O)c3)CC2)cc1,-63.6*,-12.8,-32.7%,i,13.9,-14.4
O=C(/C=C/c1ccccc1O)c1ccc2ccccc2c1,.,.,.,.,-1.5,.
O=C(COc1ccccc1)N(Cc1ccc(-c2cccc(Cl)c2)o1)C1CCS(=O)(=O)C1 (configuration not stated),.,.,.,.,1.1,.
CS(=O)(=O)c1ccc2nc(NC(=O)/C=C/c3cccs3)sc2c1,.,.,.,.,0.8,.
C=CCNC(=O)C(=O)NCc1cccc(OC)c1,.,.,.,.,3.5,.
O=C(O)c1cccc(NC(=S)NC(NC(=O)c2cccc([N+](=O)[O-])c2)C(Cl)(Cl)Cl)c1 (configuration not stated),3.0,5.7,0.2%,i,-3.0,-0.1
Cc1cc(C(=O)Nc2ccc(C(=O)N(C)C)cc2)c2ccccc2n1,.,.,.,.,-14.3,.
CCN(CC)CCOC(=O)c1ccc(NC(=O)CCCN2C(=O)S/C(=C/c3ccc(OC)cc3)C2=S)cc1,-82.7*,-19.2,?,i,-0.1,16.3
COC(=O)c1ccc2c(=O)n(NC(C)=O)c(=S)[nH]c2c1,11.0,-14.7,-28.1%,i,7.3,-1.1

# Assay outcomes: PubChem, National Center for Advancing Translational Sciences (NCATS)
